The source of these data is PubChem BioAssay AID889 (National Center for Advancing Translational Sciences (NCATS), 2007).

About 15 (0.02%) of roughly 75,000 compounds were called active. Not shown: some 3% with an inconclusive outcome. The full list was thinned out, with actives kept by preference. Unmarked numbers belong to inactive results. Calls follow the shape of the dose curve; as a rule, active = well fitted inhibition curve with a large enough effect in the main read-out, with a control signal flat (not every such curve was filed as active); inconclusive = small, poorly fitted or top-dose-only effect, or a change in a side signal; inactive = flat fitted curve, though single readings scatter.
Potency is read from the fitted curve at half-maximal effect.

Chain of Caspase-7 (Homo sapiens) (P55210 24-198 limits assumed): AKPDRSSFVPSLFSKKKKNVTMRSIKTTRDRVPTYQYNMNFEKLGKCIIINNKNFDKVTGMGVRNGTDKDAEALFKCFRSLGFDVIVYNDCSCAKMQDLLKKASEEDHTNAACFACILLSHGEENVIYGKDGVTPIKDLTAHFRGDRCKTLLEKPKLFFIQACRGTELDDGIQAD
Chain of Caspase-7 (Homo sapiens) (P55210 207-303 limits assumed): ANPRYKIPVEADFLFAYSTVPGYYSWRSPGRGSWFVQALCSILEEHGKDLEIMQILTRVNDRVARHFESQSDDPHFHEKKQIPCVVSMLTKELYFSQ

This assay deals with Caspase-7 (Homo sapiens) (UniProt P55210). Description: qHTS Assay for Allosteric/Competitive Inhibitors of Caspase-7. As to activity change, negative = inhibition: % of control where 0% means no effect. The settings on record: recombinant caspase-7, Ac-DEVD-AFC fluorescence rate; series mostly up to 57.5 µM; activity change, negative = inhibition: at the top concentration. An excerpt:
NIH Molecular Libraries Screening Centers Network [MLSCN]
NIH Chemical Genomics Center [NCGC]
PI Name: Dr. James Wells,
Dr. Enrique Perez-Paya, Dr.Janice Williams, Dr. Dennis Wolan, a person
The caspases (Cysteine Aspartyl Protease) comprise a related family of 14 dimeric proteases that are critical mediators of apoptosis (programmed cell death) and inflammation. The caspases represent an important class of drug targets for stroke, ischemia, cancer and inflammatory diseases. […] One goal of this project was to identify compounds that act as allosteric inhibitors via stabilizing the procaspase form of the enzyme. Previous work in Well's laboratory has shown that such allosteric inhibitors can be identified and these act by binding at the dimer interface of enzyme (Hardy, Lam et al., 2004).
The biochemical assay was configured using purified caspase 7 at a high enzyme concentration to promote formation of the homodimers and thus facilitate the identification of allosteric inhibitors. The overall goal was to identify reversible inhibitors with better drug-like properties than the currently available set of aspartyl-containing peptidomimetics that covalently bind the active site. Caspase 7 was assayed using the profluorescent substrate Ac-DEVD-AFC. After initiation of the assay with substrate the plates were rapidly read using an automated robotic system (Kalypsys, Inc.) to maintain consistent timing. A kinetic mode of detection was used where the initial rate was collected (estimated final product formation was ~10%). Compounds were screened as a concentration-titration series that ranged from 57 uM to 0.7 nM. Below is the protocol used for caspase 7.
NCGC Assay Protocol Summary:
Caspase 7 was prepared in buffer (50 mM HEPES pH 7.5, 50 mM KCl, 200 mM NaCl, 10 mM DTT, 0.1% CHAPS) at a concentration of 66.6 nM and 3 uL was dispensed to all wells using black solid Kalypsys 1536-well plates. 20 nL of DMSO containing compounds was added using a pin-tool (Kalypsys Inc.) to columns 5-48. Then 20 nL of DMSO solution from a control plate was added to columns 1-4. Controls were: Column 1, 16 point titration with each concentration in duplicate (1:1 dilutions in DMSO; final starting concentration was 57 uM) of the caspase 7 inhibitor Ac-DEVD-CHO (Alexis Biochemicals); Column 2, a 16 point titration with each concentration in duplicate of the free AFC fluorophore prepared in DMSO (Alexis Biochemicals), final starting was 40 uM; Column 3 neutral (DMSO only) control; Column 4: DMSO alone, to serve as a negative control (no substrate was added). Then 1 uL of 20 uM the substrate Ac-DEVD-AFC (Alexis Biochemicals) prepared in the same buffer was dispensed to all wells except columns 2 and 4 and the plates were immediately transferred (< 1 min) to the Viewlux. The plates were then exposed using 405 nm excitation/520 nm emission filters for 4 sec and read at 20 sec intervals for 3 min. Final enzyme concentration was 50 nM and the final substrate concentration was 5 uM.
Concentration-response curves were fitted to the data calculated from slope of the linear regression of fluorescent intensity versus time (the rate). The concentration-effect curves were then classified based on curve quality (r2), response magnitude and degree of measured activity. […] Inconclusive compounds had appreciable concentration-dependent effects on both the measured rate and the interpolated basal fluorescence intensity at the start of the reaction but where the basal fluorescent intensity was marginal (e.g. < 10-fold). Inconclusive compounds also encompass highly fluorescent compounds (>100-fold increases in fluorescent intensities values relative to controls) where artificial concentration-dependent decreases in the rate occurred at high compound concentrations due to fluorescent interferences.
Keywords: Caspase 7, proteases, profluorescent, MLSMR, MLSCN, NIH Roadmap, qHTS, NCGC
With `CCCN1[C@H](C(=O)OC)C[C@@]2(O)[C@@H](O)[C@@H](O)[C@@H](O)C[C@@H]12`, the “activity change, negative = inhibition” value was -1.49%.

Consider `CC(C)=CCC/C(C)=C/CC/C(C)=C/CC/C(C)=C/CO`, for which the “activity change, negative = inhibition” value is 0.242%.

For the compound `O=C(CSc1nc2ncccc2[nH]1)Nc1ccc2c(c1)OCCO2`, the “activity change, negative = inhibition” value is 0.658%.

Consider `C=C[C@](C)(O)CCC1C(=C)CCC2[C@@](C)(CO)CCC[C@@]12C` (stereo partly specified), for which the “activity change, negative = inhibition” value was 1.43%.

With `CCN(c1ccccc1)S(=O)(=O)c1cccc(C(=O)O)c1`, the “activity change, negative = inhibition” value was -0.863%.

Regarding `CC(C)[C@H]1CC[C@@H](C)C[C@H]1O`, the “activity change, negative = inhibition” value was 0.98%.

`CCNC(=O)CCc1nc(-c2ccc(C(C)(C)C)cc2)no1`: the “activity change, negative = inhibition” value was -1.09%.

In the case of `Cn1cccc1Cc1nnc(SCC(=O)NCc2ccc3c(c2)OCO3)n1CCc1ccccc1`, the “activity change, negative = inhibition” value is -0.938%.

With `CCCCCCCCCc1ccc(OCCOCCOCCOCCOCCOCCOCCOCCOCCO)cc1`, the “activity change, negative = inhibition” value is -6.3%.

Regarding `CCOc1cc(C(=S)N2CCOCC2)ccc1O`, the “activity change, negative = inhibition” value is -0.0185%.

With `O=C(NCc1ccccn1)c1ccc2nc(-c3ccco3)c(-c3ccco3)nc2c1`, the Potency was 25.1 µM (active).

In the case of `CC(C)=CCC/C(C)=C/CO/N=C1/C[C@@H](O)[C@@H](O)[C@@H]2[C@@H]3C(=O)N(C(C)(C)C)C(=O)[C@H]3CC[C@H]12`, the activity change, negative = inhibition was 0.517% [at 11.5 µM].

For the compound `Cc1ccc(N(CC(O)CN2CCCC2)S(=O)(=O)c2ccccc2)cc1` (stereo unspecified), the “activity change, negative = inhibition” value was -0.0894%.

For `CC1(C)OC2CO[C@]3(COS(N)(=O)=O)OC(C)(C)OC3C2O1` (stereo partly specified), the “activity change, negative = inhibition” value was -0.982%.

As for `Cc1cccc2c3c(ccc12)C1=C(C(=O)C3=O)C(C)CO1` (stereo unspecified), the “activity change, negative = inhibition” value is -21.5%.

As to `Cc1cccn2c(=O)c3cc(C(=O)NCc4ccccn4)n(C)c3nc12`, the “activity change, negative = inhibition” value was 0.28%.

For `CN1CCC(CNC(=O)c2ccc(-n3c(=O)c(=O)[nH]c4ccccc43)cc2)CC1`, the “activity change, negative = inhibition” value was -0.892%.

In the case of `O=C(Nc1cccc(Cl)c1)OCc1ccccn1`, the “activity change, negative = inhibition” value was 1.86%.

Take `Cc1cnc(C(=O)OCC(=O)Nc2ccc(Cl)cc2Cl)cn1`: the “activity change, negative = inhibition” value was 0.963%.

As to `CC1(C)OC2CC3C4CCC5=CC(=O)CCC5(C)C4(F)C(O)CC3(C)[C@]2(C(=O)CCl)O1` (stereo partly specified), the “activity change, negative = inhibition” value was -0.0664%.

Regarding `C=C1C([C@@]2(C)C(OC(C)=O)CC(=O)O[C@@](C)(COC(C)=O)C2CC(=O)OC)C(OC=O)C(OC(=O)C(O)C(C)CC)[C@]2(C)C(c3ccoc3)CC(=O)C12O` (stereo partly specified), the “activity change, negative = inhibition” value is 0.439%.

With `CC(=O)Nc1ccc(NC(=O)CN2CCCC(C)C2)c(Cl)c1` (stereo unspecified), the “activity change, negative = inhibition” value is -0.338%.

In the case of `Cc1c(NC(=O)Nc2ccccc2Cl)sc(=S)n1C`, the “activity change, negative = inhibition” value was -4.46%.

`COc1ccc(-c2cc(C(=O)NC(C(=O)O)C(C)C)c(C)o2)cc1OC` (stereo unspecified): the “activity change, negative = inhibition” value is 0.0406%.

Take `COC(=O)[C@@H]1C[C@@]2(O)[C@H](O)[C@H](O)[C@H](O)C[C@H]2N1Cc1ccc(C)s1`: the “activity change, negative = inhibition” value was -0.351%.

For `CC1(C)OC2CC(=O)OC[C@@]23C1CC(=O)[C@]1(C)C3CC[C@@]2(C)C(c3ccoc3)OC(=O)C3O[C@@]321` (stereo partly specified), the “activity change, negative = inhibition” value was -1.5%.

Regarding `CCC(CCC(C)C1CCC2C3CC=C4CC(O)CC[C@@]4(C)C3CC[C@@]12C)C(C)C` (stereo partly specified), the “activity change, negative = inhibition” value is 0.256%.

With `COc1ccccc1N1CCN(C[C@@H]2CN3C(=O)N(C)c4ccccc4C3=N2)CC1`, the “activity change, negative = inhibition” value is 1.97%.

Regarding `O=C1OC(C(O)CO)C(O)=C1O` (stereo unspecified), the “activity change, negative = inhibition” value was 1.71%.

Consider `Cc1c(S(=O)(=O)O)oc2c1C(=O)C(=O)c1c-2ccc2c1CCCC2(C)C`, for which the “activity change, negative = inhibition” value is -0.0406%.

In the case of `COc1ccc(C2CC(=O)c3c(O)cc(OC4OC(COC5OC(C)C(O)C(O)C5O)C(O)C(O)C4O)cc3O2)cc1O` (stereo unspecified), the “activity change, negative = inhibition” value was 0.477%.

For the compound `O=C1CSC(c2cccc(F)c2)N1c1ccccc1F` (stereo unspecified), the “activity change, negative = inhibition” value is 0.368%.

Take `COc1ccc(C2C(C(=O)N3CCN(c4ccc(OC)cc4)CC3)c3ccccc3C(=O)N2C)cc1` (stereo unspecified): the “activity change, negative = inhibition” value was 1.08%.

`Cc1oc(C)c(C(=O)NCCCC(=O)O)c1C(=O)NCCCC(=O)O`: the “activity change, negative = inhibition” value is 0.635%.

On to `Cc1csc(-c2nc3ccccc3n2C)n1`, for which the “activity change, negative = inhibition” value is 0.971%.

Regarding `CCN1CCN(C(=O)c2ccccc2N(C)S(=O)(=O)c2ccc(C)cc2)CC1`, the “activity change, negative = inhibition” value is -1.87%.
